The record followed here is ChEMBL document CHEMBL5724796, “Tm Shift (DSF) assay results for EUbOPEN Chemogenomics Library” (2024).

Holding throughout (conditions): Compound concentration 20.0 uM
Assay [1] has as its target Tyrosine-protein kinase ABL1 (Homo sapiens) (UniProt P00519).
In assay [2] the target is Bromodomain-containing protein 4 (Homo sapiens) (UniProt O60885).
For assay [3], the target named is Cyclin-dependent kinase 2 (Homo sapiens) (UniProt P24941).
Assay [4] deals with Casein kinase I isoform delta (Homo sapiens) (UniProt P48730).
Casein kinase I isoform delta (Homo sapiens), sequence (P48730 whole entry, looked up, canonical isoform): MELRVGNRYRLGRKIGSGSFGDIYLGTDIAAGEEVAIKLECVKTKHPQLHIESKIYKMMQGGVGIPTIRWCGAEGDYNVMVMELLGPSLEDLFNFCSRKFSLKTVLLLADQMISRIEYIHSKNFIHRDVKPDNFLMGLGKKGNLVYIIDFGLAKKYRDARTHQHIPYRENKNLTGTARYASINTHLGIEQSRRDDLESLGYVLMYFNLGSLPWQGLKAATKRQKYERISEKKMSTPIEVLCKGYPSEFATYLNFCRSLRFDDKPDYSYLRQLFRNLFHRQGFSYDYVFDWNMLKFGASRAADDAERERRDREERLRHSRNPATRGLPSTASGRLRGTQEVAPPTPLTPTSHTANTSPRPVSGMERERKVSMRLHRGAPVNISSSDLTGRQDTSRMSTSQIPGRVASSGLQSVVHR
Assay [5] deals with Glycogen synthase kinase-3 beta (Homo sapiens) (UniProt P49841).
Glycogen synthase kinase-3 beta (Homo sapiens), sequence (P49841 whole entry, looked up): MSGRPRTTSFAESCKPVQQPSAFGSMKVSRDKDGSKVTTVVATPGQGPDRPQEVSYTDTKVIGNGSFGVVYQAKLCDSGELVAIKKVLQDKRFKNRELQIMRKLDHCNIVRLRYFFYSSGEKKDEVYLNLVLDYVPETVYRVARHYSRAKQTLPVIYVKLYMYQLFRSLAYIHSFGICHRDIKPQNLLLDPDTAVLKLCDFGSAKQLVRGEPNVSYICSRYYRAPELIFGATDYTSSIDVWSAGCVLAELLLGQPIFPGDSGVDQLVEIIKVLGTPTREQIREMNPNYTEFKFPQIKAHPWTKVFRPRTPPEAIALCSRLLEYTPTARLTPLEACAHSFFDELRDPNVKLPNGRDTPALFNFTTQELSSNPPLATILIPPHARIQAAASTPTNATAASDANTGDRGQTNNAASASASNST
The target of assay [6] is Mitogen-activated protein kinase 1 (Homo sapiens) (UniProt P28482).
Mitogen-activated protein kinase 1 (Homo sapiens), sequence (P28482 whole entry): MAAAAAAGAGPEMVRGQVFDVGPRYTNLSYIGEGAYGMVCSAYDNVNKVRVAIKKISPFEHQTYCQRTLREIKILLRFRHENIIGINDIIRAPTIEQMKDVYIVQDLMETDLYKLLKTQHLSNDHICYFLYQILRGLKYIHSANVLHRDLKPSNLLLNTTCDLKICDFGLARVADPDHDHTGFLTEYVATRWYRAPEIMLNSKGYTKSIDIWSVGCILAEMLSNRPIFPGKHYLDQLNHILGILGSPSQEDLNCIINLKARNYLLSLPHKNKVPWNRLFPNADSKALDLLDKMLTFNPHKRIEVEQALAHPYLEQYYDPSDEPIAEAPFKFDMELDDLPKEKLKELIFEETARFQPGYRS
Assay [7] has as its target T1, Aurora kinase A (Homo sapiens) (UniProt O14965).
T1 sequence (whole entry): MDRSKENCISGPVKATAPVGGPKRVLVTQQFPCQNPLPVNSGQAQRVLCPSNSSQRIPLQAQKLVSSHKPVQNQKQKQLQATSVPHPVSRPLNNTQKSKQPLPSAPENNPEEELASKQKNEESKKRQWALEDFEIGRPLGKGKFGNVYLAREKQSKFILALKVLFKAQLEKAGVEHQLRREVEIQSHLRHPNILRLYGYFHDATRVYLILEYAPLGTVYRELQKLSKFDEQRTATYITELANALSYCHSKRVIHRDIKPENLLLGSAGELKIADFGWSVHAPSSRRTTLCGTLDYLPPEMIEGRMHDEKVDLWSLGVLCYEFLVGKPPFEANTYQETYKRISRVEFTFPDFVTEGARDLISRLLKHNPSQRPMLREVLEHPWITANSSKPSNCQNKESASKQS

The target of assay [8] is T2, Transcription intermediary factor 1-alpha (Homo sapiens) (UniProt O15164).
T2 sequence (whole entry): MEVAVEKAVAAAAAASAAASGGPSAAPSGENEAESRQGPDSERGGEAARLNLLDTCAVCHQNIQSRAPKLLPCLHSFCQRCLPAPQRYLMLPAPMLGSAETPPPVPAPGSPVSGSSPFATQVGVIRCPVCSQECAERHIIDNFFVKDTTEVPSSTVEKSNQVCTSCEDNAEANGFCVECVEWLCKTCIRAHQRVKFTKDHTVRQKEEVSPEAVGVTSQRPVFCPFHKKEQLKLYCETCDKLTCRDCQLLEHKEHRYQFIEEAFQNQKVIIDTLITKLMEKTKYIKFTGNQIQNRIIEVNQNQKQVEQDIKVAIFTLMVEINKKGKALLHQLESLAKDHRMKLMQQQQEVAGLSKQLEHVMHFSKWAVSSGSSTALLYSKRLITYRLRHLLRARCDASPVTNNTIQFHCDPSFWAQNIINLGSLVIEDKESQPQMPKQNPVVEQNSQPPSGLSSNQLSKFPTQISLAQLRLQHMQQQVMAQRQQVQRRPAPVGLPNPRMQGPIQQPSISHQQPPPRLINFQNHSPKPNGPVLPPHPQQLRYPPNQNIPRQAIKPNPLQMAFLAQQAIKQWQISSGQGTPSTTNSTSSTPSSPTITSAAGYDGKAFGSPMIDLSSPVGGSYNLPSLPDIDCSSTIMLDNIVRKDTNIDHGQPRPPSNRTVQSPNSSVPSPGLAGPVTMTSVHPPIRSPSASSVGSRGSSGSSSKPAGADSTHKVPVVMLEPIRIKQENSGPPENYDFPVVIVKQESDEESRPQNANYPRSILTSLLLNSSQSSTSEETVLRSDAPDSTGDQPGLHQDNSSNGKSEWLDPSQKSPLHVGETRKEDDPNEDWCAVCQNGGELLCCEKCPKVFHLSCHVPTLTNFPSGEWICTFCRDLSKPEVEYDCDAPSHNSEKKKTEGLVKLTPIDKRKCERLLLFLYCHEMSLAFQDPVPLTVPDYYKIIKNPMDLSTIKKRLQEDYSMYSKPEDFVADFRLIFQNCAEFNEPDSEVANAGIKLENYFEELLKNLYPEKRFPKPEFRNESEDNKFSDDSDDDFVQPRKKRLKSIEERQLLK

Broadly, the ΔTm is the change in melting temperature against a reference sample.

Tyrosine-protein kinase ABL1 (Homo sapiens), sequence (P00519 whole entry): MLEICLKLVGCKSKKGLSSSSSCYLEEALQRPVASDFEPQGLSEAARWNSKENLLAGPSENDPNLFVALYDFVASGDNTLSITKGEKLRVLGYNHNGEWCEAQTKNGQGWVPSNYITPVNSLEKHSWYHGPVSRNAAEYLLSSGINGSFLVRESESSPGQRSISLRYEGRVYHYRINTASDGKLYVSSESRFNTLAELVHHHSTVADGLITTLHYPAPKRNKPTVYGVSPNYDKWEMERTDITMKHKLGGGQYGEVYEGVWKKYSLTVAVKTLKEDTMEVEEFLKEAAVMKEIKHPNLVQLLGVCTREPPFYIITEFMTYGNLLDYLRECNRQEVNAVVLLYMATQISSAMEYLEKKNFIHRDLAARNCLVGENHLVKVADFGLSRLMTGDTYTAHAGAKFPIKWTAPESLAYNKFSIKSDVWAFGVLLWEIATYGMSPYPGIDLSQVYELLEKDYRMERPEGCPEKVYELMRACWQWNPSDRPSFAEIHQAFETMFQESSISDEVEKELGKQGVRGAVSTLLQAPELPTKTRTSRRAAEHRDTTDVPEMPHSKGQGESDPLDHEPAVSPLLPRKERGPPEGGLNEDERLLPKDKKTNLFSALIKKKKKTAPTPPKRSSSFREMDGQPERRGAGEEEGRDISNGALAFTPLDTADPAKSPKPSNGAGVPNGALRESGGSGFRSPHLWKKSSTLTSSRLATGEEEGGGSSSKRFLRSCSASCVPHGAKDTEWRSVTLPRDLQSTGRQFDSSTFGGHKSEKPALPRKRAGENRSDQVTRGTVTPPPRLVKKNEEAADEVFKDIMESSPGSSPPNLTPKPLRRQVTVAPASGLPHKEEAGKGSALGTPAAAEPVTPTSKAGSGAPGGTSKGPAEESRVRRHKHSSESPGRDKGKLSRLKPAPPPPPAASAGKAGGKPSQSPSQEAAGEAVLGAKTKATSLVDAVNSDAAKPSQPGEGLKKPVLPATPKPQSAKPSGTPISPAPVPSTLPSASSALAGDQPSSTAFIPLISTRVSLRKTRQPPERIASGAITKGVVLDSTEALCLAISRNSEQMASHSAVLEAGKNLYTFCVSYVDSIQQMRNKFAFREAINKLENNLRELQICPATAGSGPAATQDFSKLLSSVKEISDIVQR

As for `COc1nc(N)nc(Nc2cc(S(N)(=O)=O)ccc2N[C@@H](c2cccc3c2OC(F)(F)O3)c2ncccc2Cl)n1`, the ΔTm in assay [1] was 1.16 °C; in assay [2] it was -2.02 °C; in assay [3], -0.4 °C; in assay [4] it was 0.06 °C; in assay [5], -3.33 °C; in assay [6], -12.4 °C. Besides, the ΔTm in assay [7] was -1.68 °C; in assay [8], 0.11 °C.
Turning to `CNC(=O)c1cc(Nc2ccnc(Nc3ccc(CCNC(=O)OC(C)(C)C)cc3)n2)n[nH]1`, the ΔTm is 0.52 °C in assay [1]; -6.4 °C in assay [2]; -0.49 °C in assay [3]; 0.55 °C in assay [4]; -1.3 °C in assay [5]; -12.3 °C in assay [6]. For the same compound, the ΔTm is -0.62 °C in assay [7] and 0.91 °C in assay [8].
Turning to `Cc1c(NC(=O)c2cc(C(N)=O)nc3cc(F)ccc23)c(C(F)(F)F)nn1Cc1ccc(C#N)cc1`, the ΔTm in assay [1] was 0.61 °C; in assay [2], -2.09 °C; in assay [3], 0.06 °C; in assay [4], 0.03 °C; in assay [5] it was 0.78 °C; in assay [6] it was 0.34 °C. Moreover, the ΔTm in assay [7] is -2.13 °C; in assay [8] it was 1.34 °C.
On to `NC(=O)C1CCCc2c1[nH]c1ccc(Cl)cc21` (configuration not stated), for which the ΔTm in assay [1] is 0.6 °C; in assay [2], -2.56 °C; in assay [3], 0.2 °C; in assay [4], -0.38 °C; in assay [5], 0.62 °C; in assay [6], 0.17 °C. For the same compound, the shift in melting temperature (ΔTm) in assay [7] was -0.98 °C; in assay [8] it was -0.37 °C.
With `CC(C)(C)OC(=O)Nc1ccc(CNc2nccc(Nc3cc(C(=O)OC(C)(C)C)[nH]n3)n2)cc1`, the ΔTm in assay [1] was 2.57 °C; in assay [2] it was -0.88 °C; in assay [3], 5.67 °C; in assay [4], 0.13 °C; in assay [5] it was 0.97 °C; in assay [6], -2.08 °C. Also, the ΔTm in assay [7] amounted to 26.1 °C; in assay [8], 0.26 °C.
As for `CC1(C)c2cccc(C(=O)NO)c2CN1c1cnc(C(F)(F)F)cn1`, the shift in melting temperature (ΔTm) in assay [1] is 0.41 °C; in assay [2] it was -2.93 °C; in assay [3], -2.1 °C; in assay [4], 0.64 °C; in assay [5], 0 °C; in assay [6] it was 0 °C. Further, the thermal shift (ΔTm) in assay [7] was -2.98 °C; in assay [8], -1.07 °C.
Take `Cc1cc(-c2ccc3nc(C4CCOCC4)n(CCOC(F)(F)F)c3c2)cn(C)c1=O`: the ΔTm in assay [1] is 0.26 °C; in assay [2], 10.3 °C; in assay [3], 0.15 °C; in assay [4], 0.13 °C; in assay [5] it was -0.07 °C; in assay [6], -0.47 °C. Besides, the ΔTm in assay [7] was -0.36 °C; in assay [8], -0.3 °C.
Turning to `CC(C)(C)OC(=O)Nc1ccc(-c2cc(C(=O)NCCCCCCC(=O)NO)no2)cc1`, the ΔTm in assay [1] is -1.36 °C; in assay [2] it was 0 °C; in assay [3], -1.64 °C; in assay [4], -3.22 °C; in assay [5], 0 °C; in assay [6], 0 °C. Moreover, the ΔTm in assay [7] is -4.92 °C; in assay [8], -2.07 °C.
Consider `CN1CC(=O)N2[C@H](c3ccc4c(c3)OCO4)c3[nH]c4ccccc4c3C[C@@H]2C1=O`, for which the ΔTm in assay [1] is 0.48 °C; in assay [2] it was -3.03 °C; in assay [3], -0.06 °C; in assay [4], 0.06 °C; in assay [5], -0.13 °C; in assay [6] it was 0.16 °C. The ΔTm in assay [7] is -2.46 °C; in assay [8], -0.6 °C.
In the case of `CCCOc1cc(OCCCCN(C)C)cc(Oc2cc3c(cc2NS(=O)(=O)c2ccc(OC)c(OC)c2)n(C)c(=O)n3C)c1`, the ΔTm in assay [1] amounted to 0.57 °C; in assay [2] it was 0.5 °C; in assay [3], 0.09 °C; in assay [4], 0.22 °C; in assay [5], 0.59 °C; in assay [6] it was 0 °C. Also, the thermal shift (ΔTm) in assay [7] is -0.88 °C.
As to `CCS(=O)(=O)N1CC(CC#N)(n2cc(-c3ncnc4[nH]ccc34)cn2)C1`, the ΔTm was 2.37 °C in assay [1]; -1.2 °C in assay [2]; 0.85 °C in assay [3]; 1.28 °C in assay [4]; 3.43 °C in assay [5]; 0.18 °C in assay [6]. Moreover, the ΔTm was 5.08 °C in assay [7] and -0.73 °C in assay [8].
